{"source": "PubChem BioAssay AID493076", "about": "(National Center for Advancing Translational Sciences (NCATS), 2011)", "note": "The other results are listed elsewhere or left out. Inconclusive results are not listed. The source made the active and inactive calls. The call rests on the fitted dose curve; in most records, active means well fitted curve in the direction sought with a large enough effect; inconclusive means small, poorly fitted or top-dose-only effect, or effect the other way, or another doubt; inactive means no such curve, though single readings can be large or run the other way. Residues, ends and D or L forms follow the SMILES beside them. *: point of attachment. OPac = O=C(CO*)c1ccccc1; Bz = O=C(c1ccccc1)*", "data": [{"molecular_target": "Thyrotropin-releasing hormone receptor (Homo sapiens) (UniProt P34981)", "sequence (P34981 whole entry, looked up)": "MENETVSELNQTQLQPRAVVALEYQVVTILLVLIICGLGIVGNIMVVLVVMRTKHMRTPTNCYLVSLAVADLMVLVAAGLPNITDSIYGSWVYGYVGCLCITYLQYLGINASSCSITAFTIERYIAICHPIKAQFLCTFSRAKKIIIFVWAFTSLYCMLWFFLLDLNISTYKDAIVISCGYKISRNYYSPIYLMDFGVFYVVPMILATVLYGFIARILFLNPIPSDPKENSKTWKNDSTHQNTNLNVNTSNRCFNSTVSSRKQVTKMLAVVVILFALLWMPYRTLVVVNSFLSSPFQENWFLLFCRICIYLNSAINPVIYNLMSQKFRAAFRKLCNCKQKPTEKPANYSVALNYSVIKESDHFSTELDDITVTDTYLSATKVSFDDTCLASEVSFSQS", "assay": "qHTS for Small Molecule Agonists and Allosteric Enhancers of Human TRH Receptor: Confirmation Screen for Enhancers", "details": "TRH receptor cell assay, enhancer confirmation qHTS; series mostly up to 46.1 µM", "text": "NIH Chemical Genomics Center [NCGC]\nNIH Molecular Libraries Probe Centers Network [MLPCN]\nAssay Submitter (PI): Marvin Gershengorn\nThis project aims to identify small drug-like molecules that activate (agonists) the thyrotropin releasing hormone (TRH) receptor (TRHR) or enhance its TRH-stimulated activity (allosteric enhancers). TRHR, a drug-accessible cell surface receptor expressed in specific brain regions, and its ligand TRH have been implicated in several central nervous system disorders, including depression and anxiety. Small molecule TRHR agonists or allosteric enhancers that are metabolically stable and able to cross the blood-brain barrier might serve as probes to elucidate the roles of brain TRH receptors in animal models, and might be valuable as lead compounds for the development of drugs to treat patients with central nervous system disorders.\nUpon TRHR-Gq activation in TRHR cells, intracellular calcium is released from stores in the endoplasmic reticulum. […] This primary screen measures compound-induced enhancement of an EC20 stimulation of the receptor by its native ligand.\nFor the HTS assay freshly prepared cells are plated at a density of 2000/well in 3 ul of complete DMEM medium containing 10% serum in 1536-well plates and cultured over night at 37 C in a humidified incubator with 5% CO2. The next day, 2 ul of a no wash calcium dye (ABD Bioquest) was added to the cells and plates were incubated at room temperature for 1 hour. For the assay, assay plates were loaded into the FDSS kinetic plate reader. A 10 cycle (1 second/cycle) baseline measurement is taken and then the FDSS online 1536 pintool delivers 23 nl of compound library (as well as TRH controls) to the plate. The plate is measured for kinetically at 1 cycle/sec for 180 seconds and is considered to be the agonist portion of the assay (eg, compounds which activate a positive calcium response during this portion are flagged as potential agonists). Following the 180 second read, 1 ul of either an EC20 (positive modulation assay) is delivered by an onboard pipette head. Measurements are taken kinetically for an additional 180 seconds.\nTRHR FDSS Screening Protocol\n1. Reagent, 3 uL 2000 cells/well 1536 TC treated Black plate in media containing 10% FCS\n2. Time, 18 hours, 33.5C 5% CO2 (cells grown at 37C)\n3. Reagent, 2 uL ABD fluo-8 Ca dye\n4. Time, 30 min-1.5hrs hours, Room temp (6 plates/batch)\n5. Detector, EX 480/EM 530C, FDSS 10 cycles baseline (1sec/cycle)\n6. Compound, 23 nL of stock solution from library\n7. Detector, EX 480/EM 530C, FDSS 230 cycles (1sec/cycle) Agonist mode\n8. Compound, 1 ul EC20 of TRH made up in HEPES HBSS, 10 nM final\n9. Detector, EX 480/EM 530C, FDSS 100 cycles (1sec/cycle) Potentiator mode", "values": [{"smiles": "Cc1ccc(Cl)c(OCC(=O)N2CCc3ccccc3C2)c1", "outcome": "inactive"}, {"smiles": "CCOc1cc(CN2CCCC(CO)(Cc3ccc(F)cc3F)C2)ccc1OC", "note": "(stereo not given)", "outcome": "inactive"}, {"smiles": "COc1cc(/C=C(\\C#N)c2nc3ccccc3[nH]2)ccc1O", "outcome": "inactive"}, {"smiles": "Cc1cc(S(=O)(=O)c2cc3ccc(O)c(C)c3oc2=O)ccc1F", "outcome": "inactive"}, {"smiles": "O=C(Nc1ccccc1)c1cccnc1Nc1ccccc1", "outcome": "inactive"}, {"smiles": "C/C(=C\\c1ccco1)CN1CCC(N2CCC(C(=O)N3CCOCC3)CC2)CC1", "outcome": "inactive"}, {"smiles": "CC(=O)n1c(C=Nc2ccccc2)c(O)c2ccccc21", "outcome": "inactive"}, {"smiles": "Cc1c(/C=N\\NC(=O)c2cc3ccccc3o2)c2ccccc2n1C", "outcome": "inactive"}, {"smiles": "Cc1csc(CN(C)C(=O)CC2C(=O)NCCN2CC(C)(C)C)n1", "note": "(stereo not given)", "outcome": "inactive"}, {"smiles": "CCOc1ncccc1C(=O)OCC(=O)N1c2ccccc2CC1C", "note": "(stereo not given)", "outcome": "inactive"}, {"smiles": "O=C(CN1C(=O)c2cccc3cccc1c23)Nc1ccccc1", "outcome": "inactive"}, {"smiles": "CCc1ccccc1NC(=O)/C(=C/c1ccccc1)c1ccccc1", "outcome": "inactive"}, {"smiles": "Cc1cccn2c(=O)c3cc(C(=O)NC4CCCCC4)sc3nc12", "outcome": "inactive"}, {"smiles": "Cc1cc(C(=O)CCl)c(C)n1CC1COc2ccccc2O1", "note": "(stereo not given)", "outcome": "inactive"}, {"smiles": "Cc1ccc(S(=O)(=O)N2CCN(CC(=O)N/N=C/c3ccc(Br)s3)CC2)cc1", "outcome": "inactive"}, {"smiles": "CC(=O)c1cc(NC(=O)c2ccccc2)c(=O)oc1/C=C/N(C)C", "outcome": "inactive"}, {"smiles": "COc1ccc(Cl)cc1NC(=O)CN(C)Cc1ccc(OC)c(OC)c1", "outcome": "inactive"}, {"smiles": "Cc1cc(C)c2nc3nc(C)cc(C)c3c(N)c2c1", "outcome": "inactive"}, {"smiles": "NC(N)=Nc1nc(-c2ccccc2)c2cc(Cl)ccc2n1", "outcome": "inactive"}, {"smiles": "O=C1NC(=O)C2C1C(c1ccc([N+](=O)[O-])cc1)=NN2Cc1ccccc1", "note": "(stereo not given)", "outcome": "inactive"}, {"smiles": "COC(=O)c1cc(N2CCNCC2)nc2ccccc12", "outcome": "inactive"}, {"smiles": "CC(=O)N1CCN(CC(=O)Nc2ccc(C)c(F)c2)CC1", "outcome": "inactive"}, {"smiles": "N#Cc1ccc(Oc2cc(C(F)(F)F)nc(-c3ccccn3)n2)cc1", "outcome": "inactive"}, {"smiles": "O=C1C(=O)N(CCCO)C(c2ccccc2)/C1=C(\\O)c1ccc(Br)cc1", "note": "(stereo not given)", "outcome": "inactive"}, {"smiles": "CN(C(=O)CSc1nnc(Nc2ccccc2)s1)C1CCS(=O)(=O)C1", "note": "(stereo not given)", "outcome": "inactive"}, {"smiles": "CC1(C)Cc2c(cnn2-c2cccc(F)c2)C(NC(=O)c2cc[n+]([O-])cc2)C1", "note": "(stereo not given)", "outcome": "inactive"}, {"smiles": "COc1ccc(CCn2ccc(O)c(Cc3ccc(Cl)cc3Cl)c2=O)cc1OC", "outcome": "inactive"}, {"smiles": "COC(=O)C1=C(C)NC2=C(C(=O)c3ccccc32)C1c1ccc(-c2ccc(C(=O)O)cc2)o1", "note": "(stereo not given)", "outcome": "inactive"}, {"smiles": "CC1=C(C)CC(C(=O)NC(C)CCc2ccccc2)C(C(=O)O)C1", "note": "(stereo not given)", "outcome": "inactive"}, {"smiles": "Cn1cccc1C1(C(F)(F)F)NCCNC1=O", "note": "(stereo not given)", "outcome": "inactive"}, {"smiles": "CCc1nnc(NC(=O)[C@@H](NC(=O)c2cccc(C)c2)C(C)C)s1", "outcome": "inactive"}, {"smiles": "O=C(CNC(=O)c1ccccc1)NCC(=O)OCC(=O)c1ccccc1", "note": "(Bz-Gly-Gly-OPac)", "outcome": "inactive"}, {"smiles": "CSc1nnnn1-c1c(C)cc(C)cc1C", "outcome": "inactive"}, {"smiles": "CCOC(=O)C1=C(O)/C(=C/c2cc(C)n(-c3ccccc3)c2C)N=C1C", "outcome": "inactive"}, {"smiles": "COc1cc(C2C3=C(CCCC3=O)OC3=C2C(=O)CCC3)ccc1OCC(=O)Nc1ccccc1", "outcome": "inactive"}, {"smiles": "Cc1ccc(-c2cn(S(=O)(=O)c3cccc([N+](=O)[O-])c3)nc2N)cc1", "outcome": "inactive"}, {"smiles": "C/C(=N/OC(=O)c1ccc(Br)cc1)c1ccc(C)cc1", "outcome": "inactive"}, {"smiles": "O=c1[nH]c2cccnc2n(CCNc2ncc(C(F)(F)F)cc2Cl)c1=O", "outcome": "inactive"}, {"smiles": "c1cnc(N2CCN(c3ccc4ccccc4n3)CC2)nc1", "outcome": "inactive"}, {"smiles": "NS(=O)(=O)c1cccc(NC(=O)CSc2nc3ccccc3n2-c2ccccc2)c1", "outcome": "inactive"}]}]}
